Assay results: article PMC4552634, “A New Set of Chemical Starting Points with Plasmodium falciparum Transmission-Blocking Potential for Antimalarial Drug Discovery” (PLoS ONE, 2015)
Like-named read-outs stand apart in the source and are kept apart here. In all, about 13,000 compounds went through this assay and about 3,200 (25%) showed an effect of 50% or more. This is one part of the list.

System: P. falciparum stage V gametocytes
Design: BacTiter-Glo ATP luminescence viability of purified stage V gametocytes in 384-well plates, per cent inhibition versus DMSO
Conditions: 48 h, 5 µM, inhibitor

Row | Structure (SMILES) | % Inhibition [%] | % Inhibition (% Inhibition) [%]
1 | OC(CN(Cc1ccccc1)Cc1ccccc1)Cn1c2ccc(Cl)cc2c2cc(Cl)ccc21 (centres unmarked) [TCMDC-125720] | 14.45 | 
2 | CCNc1cc(C(=O)N[C@@H](Cc2ccccc2)[C@H](O)CNC(C)C)cc(N2CC(c3ccccc3)CCS2(=O)=O)c1 (some centres unmarked) [TCMDC-134660] | 43.25 | 
3 | CC(Cc1ccc(NC(=O)c2ccc(CNCCCCc3ccccc3)cc2)cc1)NCCc1cccc(Cl)c1 (centres unmarked) [TCMDC-139866] | 129.2 | 
4 | COc1cc(C2=NN(S(=O)(=O)c3c(Cl)cc(Cl)cc3Cl)CCCC2)ccc1Cl [TCMDC-136212] | -48.52 | 
5 | CC(C)CNCc1cccc(-c2cccc(CN(C(=O)NC3CCCCC3)C3CCN(Cc4ccccc4)CC3)c2)c1 [TCMDC-140627] | 95.46 | 
6 | COc1ccccc1CCNc1nc(C)cc(N[C@@H](Cc2ccccc2)C(=O)NCCOc2ccccc2)n1 [TCMDC-134862] | 100.5 | 
7 | COc1cc(NC(=O)c2ccc3c(=O)n(Cc4ccccc4)c(=S)[nH]c3c2)cc(OC)c1OC [TCMDC-123804] | 26.78 | 
8 | Cc1ccc(CNc2cc(C(F)(F)F)nc(-c3ccc(S(C)(=O)=O)cc3)n2)cc1 [TCMDC-138598] | 20.79 | 
9 | c1ccc(Oc2ccc(Nc3ccnc(Nc4ccc(OCCN5CCCCC5)cc4)n3)cc2)cc1 [TCMDC-138583] | -73.3 | 
10 | CN(CCN(C)C(=O)NCc1ccccc1)C(=O)NCc1ccccc1 [TCMDC-138997] | -5.894 | 
11 | CCc1ccc2c(c1O)CCN(C)C2Cc1ccccc1Cl (centres unmarked) [TCMDC-137165] | 18.04 | 
12 | CC(C)c1ccc(CN2CCCCC(NC(=O)c3cc(-c4ccccc4F)cs3)C2)cc1 (centres unmarked) [TCMDC-134462] | -8.212 | 
13 | CN1CCC[C@H]1COc1ccc(CN2CC[C@H](NC(=O)c3ccc(Cl)c(Cl)c3)C2)c2ccccc12 [TCMDC-140270] | 22.59 | 
14 | Cc1noc(-c2ccc3c(c2)CCN(CCC2CCC(NC(=O)/C=C/c4ccc(F)cc4)CC2)CC3)n1 (centres unmarked) [TCMDC-139865] | -60.69 | 
15 | CN1CCc2cc(NC(=O)c3cc4ccccc4s3)cc(-c3ccccc3)c2CC1 [TCMDC-141733] | 18.19 | 
16 | O=c1[nH]ccc2nc(N[C@@H]3CCNC3)nc(Nc3ccc4c(c3)S(=O)(=O)CC4)c12 [TCMDC-135044] | 71.11 | 
17 | O=C(Nc1cccc(CN2CCCN(Cc3ccc(O)cc3)CC2)c1)c1ccc(Br)cc1 [TCMDC-141883] | 15.8 | 
18 | CCCc1c(C(=O)OCC)c2cc(O)ccc2n1-c1ccc(OC)cc1 [TCMDC-125126] | -66.75 | 
19 | CC[C@H](C)CNC(=O)c1cncc(-c2ccc(CNCCOc3ccccc3)cc2)c1 [TCMDC-134239] | -0.3321 | 
20 | COc1cc(OC)c(NC(=O)C2c3ccccc3C(=O)N(C)C2c2cccs2)cc1Cl (stereo not drawn) [TCMDC-125447] | 95.47 | 
21 | CN1CCCC(CN2CCN(Cc3ccc(-c4ccc(-c5nc6ccc(F)cc6[nH]5)s4)cc3)CC2)C1 (stereo not drawn) [TCMDC-133892] | 66.7 | 
22 | CCCN1CCN(CCCNc2c3ccccc3nc3ccccc23)CC1 [TCMDC-137478] | 97.73 | 
23 | CC(=O)Nc1ccc(COc2ccc(Nc3ccnc4cc(-c5ccccn5)ccc34)cc2)cc1 [TCMDC-138206] | 116.6 | 

Row | Structure (SMILES) | % Inhibition [%] | % Inhibition (% Inhibition) [%]
24 | N#Cc1cccc(C(=O)Nc2cccc(-c3ccc(CN4CCC(O)CC4)cc3)c2)c1 [TCMDC-132652] | -17.85 | 
25 | Cc1c(Cn2ncc(N3CCC(N)CC3)c(Cl)c2=O)cccc1NC(=O)Nc1ccc(-c2ccccc2)cc1 [TCMDC-141931] | 109.1 | 
26 | N#Cc1ccc2c(c1)CN(CC[C@H]1CC[C@H](NC(=O)/C=C/c3c[nH]c4ccccc34)CC1)CC2 [TCMDC-139191] |  | -21.51
27 | COCC(C)n1c(SC(C)C(=O)Nc2cc([N+](=O)[O-])ccc2Cl)nc2ccccc2c1=O (stereo not drawn) [TCMDC-123709] | -35.25 | 
28 | C=CCN1C(=O)C(C(C)=O)=C(O)C1c1ccccc1 (centres unmarked) [TCMDC-131675] | 0.4612 | 
29 | O=C(/C=C/c1ccc(Cl)c(Cl)c1)NCCCCCN1CCC(c2c[nH]c3ccccc23)C(O)C1 (centres unmarked) [TCMDC-139694] |  | -6.926
30 | O=C(NCCN1CCC(NC(=O)c2ccc(-c3ccccn3)s2)CC1)c1ccc(Cl)c(Cl)c1 [TCMDC-141947] | -22.55 | 
31 | C=CCN(c1ccc(OC)cc1)S(=O)(=O)c1ccc(Cl)c(C(=O)Nc2cccc(C#N)c2)c1 [TCMDC-123716] | -20.14 | 
32 | CC(C)(C)c1ccc(CN2CCCCC(NC(=O)c3cc(-c4ccccc4Cl)cs3)C2)cc1 (centres unmarked) [TCMDC-134467] | -60.63 | 
33 | COc1ccc2nccc([C@@H](O)CN3CCC(NC[C@H](Cc4ccccc4)NC(=O)OC(C)(C)C)CC3)c2c1 [TCMDC-140729] | 28.25 | 
34 | O=C(NCCN1Cc2ccccc2C1=O)c1ccc(Oc2ccc(C(=O)NCCN3Cc4ccccc4C3=O)cc2)cc1 [TCMDC-125669] | 22.87 | 
35 | Cc1ccc2nc(N(CCCn3ccnc3)C(=O)C=Cc3cccs3)sc2c1 [TCMDC-124927] | 1.025 | 
36 | Oc1ccccc1CNCC12CC3CC(CC(C3)C1)C2 [TCMDC-125554] | -22.39 | 
37 | CCCCCCCc1c(C)[nH]c2ccccc2c1=O [TCMDC-137425] | 37.94 | 
38 | CC(C)(C)c1cc(C(=O)N2CCN(c3ccc(C(F)(F)F)cn3)CC2)n(Cc2ccc(F)cc2)n1 [TCMDC-123791] | 22.03 | 
39 | N#Cc1cccc(CN2CCCN(c3ccc(NC(=O)c4cccs4)cc3)CC2)c1 [TCMDC-134987] | -14.58 | 
40 | O=C(Nc1cccc(-c2ccc(-c3nc4ccc(C(F)(F)F)cc4[nH]3)cc2)c1)Nc1ccc(F)c(F)c1F [TCMDC-133224] | -27.79 | 
41 | CC(C)(C)NCCN(Cc1ccc(-c2ccc(C(F)(F)F)cc2)cc1)C(=O)Cn1c(CCc2cccc(F)c2F)nc(=O)c2ccccc21 [TCMDC-141080] | 105.1 | 
42 | CCOc1ncccc1CN1CCC(N2CCc3cc(NC(=O)c4ccco4)ccc32)C1 (stereo not drawn) [TCMDC-135074] | -21.9 | 
43 | CCNc1cc(C(=O)N[C@@H](Cc2ccccc2)[C@H](O)CNC(C)(C)CC(C)(C)C)c(F)c(N2CCCCS2(=O)=O)c1 [TCMDC-135166] | -2.474 | 
44 | O=C(NC1CCC(CN2CCC(c3c[nH]c4ccccc34)CC2)CC1)c1cc2cccc([N+](=O)[O-])c2[nH]1 (stereo not drawn) [TCMDC-139879] | 95.83 | 
45 | CCC(C)c1cnc2nc(N)nc(N)c2c1C (centres unmarked) [TCMDC-137718] | 7.013 | 
46 | COc1cc2c(Nc3ccc(Br)cc3F)ncnc2cc1OCC1CCN(C)CC1 [TCMDC-123476] | 19.55 | 

Row | Structure (SMILES) | % Inhibition [%] | % Inhibition (% Inhibition) [%]
47 | CN1CCC(c2c[nH]c3ccc(NC(=O)Nc4ccc(-c5ccncc5)cc4Cl)cc23)CC1 [TCMDC-139180] | -1.977 | 
48 | COc1cc2nc(N3CCC(C(N)=O)CC3)nc(NCc3ccccc3)c2cc1OC [TCMDC-132023] | 16.05 | 
49 | O=S(=O)(NCCN1CCCC1)c1ccc(-c2ccc(CNCc3ccccc3)cc2)cc1 [TCMDC-132228] | 101.6 | 
50 | CCCC(CNCc1cccc(OC(F)(F)C(F)F)c1)CNc1cc(=O)c2ccccc2[nH]1 (centres unmarked) [TCMDC-139430] | -8.212 | 
51 | Fc1cccc(Nc2nc(NCc3ccc(OCc4ccccc4)cc3)nc(Nc3cccc(F)c3)n2)c1 [TCMDC-135137] | 60.27 | 
52 | CCCCCN=C(N)N/N=C/c1c[nH]c2ccc(OC)cc12 [TCMDC-125887] | 106.4 | 
53 | NC(N)=Nc1ccc(OCCCCCOc2ccc(N=C(N)N)cc2)cc1 [TCMDC-137482] | 39.96 | 
54 | CC1(C)NC(N)=NC(=N)N1OCC1CCCCC1 [TCMDC-131616] | -0.7745 | 
55 | CN(c1ccc(NC(=O)Nc2cccc(Cl)c2)cc1)c1ccnc(N)n1 [TCMDC-138782] | 0.5988 | 
56 | CC(C)(C)OC(=O)N1CCC(C2CCN(C(=O)OC(C)(C)C)CC2)CC1 [TCMDC-132002] | 7.482 | 
57 | CCOc1ccc(Nc2ccc3nonc3c2S(=O)(=O)Nc2ccc(OCC)cc2)cc1 [TCMDC-138325] | -11.05 | 
58 | CN(C)CCCN(C)c1cccc2c1nc(-c1cccnc1)n2CCNCc1ccccc1 [TCMDC-133440] | 88.37 | 
59 | CC(C)NCc1ccc(-c2cccc(NC(=O)c3ccc(F)cc3)c2)cc1 [TCMDC-132635] | 20.54 | 
60 | Cc1ccc(NC(=O)c2cc(Br)cc(N3CCCN(C)CC3)c2)cc1F [TCMDC-135143] | -89.56 | 
61 | COc1ccc(C(=O)CCC(=O)N(Cc2ccc(-c3ccc(CNCCc4ccc(S(C)(=O)=O)cc4)cn3)cc2)C(C)CN(C)C)cc1F (centres unmarked) [TCMDC-141512] | 102.4 | 
62 | COc1ccc(-c2ccc(NC(=O)c3cccc(C#N)c3)cc2)cc1CN(C)C [TCMDC-133333] | 10.09 | 
63 | CCCCc1ccc(C(=O)NC2CCN(C[C@H](O)c3ccnc4ccc(OC)cc34)CC2)cc1 [TCMDC-141040] | -10.19 | 
64 | O=C(Nc1ccc(-c2cccc(-c3nc4ccc(C(F)(F)F)cc4[nH]3)c2)cc1)c1csnn1 [TCMDC-136903] | -25.31 | 
65 | CCOc1ccc(Br)cc1/C=C/C(=O)Nc1ccc(C2CCN(C)CC2)cc1 [TCMDC-134194] | 61.62 | 
66 | Oc1ccc(CCNc2nc(NCCCOc3ccccc3-c3ccc(F)cc3)nc(N3CCNCC3)n2)cc1 [TCMDC-134135] | 12.8 | 
67 | CN(C)c1ccc(C2(c3ccccc3)N=C(N)N(CCCc3ccccc3)C2=O)cc1 (centres unmarked) [TCMDC-136715] | -12.92 | 
68 | COc1cccc(NC(=O)NC2CCN(c3ccnc(Nc4ccc(F)cc4)n3)C2)c1 (centres unmarked) [TCMDC-133602] | -32.07 | 
